Compounds with a hit are over-represented: about 19% of the library has one in this group of screens.
IL1B secr inh: inhibitors of inflammasome signaling (IL-1 beta secretion). THP-1 LPS/ATP IL-1B secretion, AlphaLISA, 16 h; stronger effect = lower value. 4.7% of 360,000 active. activity change, % at 57.5 µM. AID 743279; in the data active = activity change below about -50%; inconclusive = mostly about -30% to -49%; also: % is scaled to controls: 0 for no effect and ±100 for the full control effect
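THP-1 cells pretreated 1 hr with compounds (up to 57.5 uM final), then stimulated with LPS (250 ng/mL final) plus ATP (1.25 mM final); secreted IL-1B measured by AlphaLISA after 16 hr, decreased signal indicating inhibition.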
S-ASM inh: human S-ASM enzyme inhibition; placental ASM, HMU-PC fluorogenic substrate, 60 min; AID 504937; P17405; Potency, µM (series often up to 57.5 µM), for the others: at the top dose activity change, negative = inhibition, hits mostly inhibitors; 0.006% of 340,000 active; also: potency is read from the fitted curve at half-maximal effect
Target sequence (P17405 47-631 limits assumed): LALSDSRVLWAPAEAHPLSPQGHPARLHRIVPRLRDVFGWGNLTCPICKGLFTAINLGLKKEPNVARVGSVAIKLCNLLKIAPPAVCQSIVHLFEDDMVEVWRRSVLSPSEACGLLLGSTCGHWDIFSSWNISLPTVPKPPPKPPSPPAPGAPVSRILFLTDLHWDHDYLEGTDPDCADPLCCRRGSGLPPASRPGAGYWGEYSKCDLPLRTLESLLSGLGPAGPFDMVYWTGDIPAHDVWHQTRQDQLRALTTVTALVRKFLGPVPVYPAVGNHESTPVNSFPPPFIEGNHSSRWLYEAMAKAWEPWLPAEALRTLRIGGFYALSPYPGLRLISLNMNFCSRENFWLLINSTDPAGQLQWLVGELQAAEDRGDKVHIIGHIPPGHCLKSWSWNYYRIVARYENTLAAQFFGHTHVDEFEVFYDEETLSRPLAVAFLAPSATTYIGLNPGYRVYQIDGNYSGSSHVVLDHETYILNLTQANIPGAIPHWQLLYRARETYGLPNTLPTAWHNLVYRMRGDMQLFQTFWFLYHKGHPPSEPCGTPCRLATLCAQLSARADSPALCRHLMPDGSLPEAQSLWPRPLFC
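Fluorescence read-out (Ex 386 nm, Em 447 nm) after stopping the reaction at pH 10. Enzyme: ASM from human placenta; substrate HMU-PC0, 9 uM final; 60 min, 37 °C. Compound preincubation 10 min, ambient temperature.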
HepG2 viability: HepG2 cytotoxicity, counter-screen for TGF-b inhibitors; Potency, µM (titrated, usually from 46.1 µM), for inactives: top-dose activity change, negative = cytotoxicity, actives largely listed as cytotoxic; 0.76% of 410,000 active; HepG2 CAGA-GFP viability, ATP luminescence, 18 h; also: potency is read from the fitted curve at half-maximal effect
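HepG2 CAGA-GFP cells (1000/well, DMEM with 1% FBS) received compound, then TGF-beta at 500 pg/mL final, and were incubated 18 hours at 37 degrees C. Viability was read by CellTiter-Glo luminescence. Media-only wells were set as complete cell-killing and DMSO as no toxicity.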
TDP1 cell noCPT: qHTS for Inhibitors of human tyrosyl-DNA phosphodiesterase 1 (TDP1): qHTS in cells in absence of CPT. DT40 Tdp1-/- hTDP1 cells, no CPT, ATP luminescence, 48 h. 15% of 420,000 active. Potency, µM (highest dose often 46.2 µM), for the others: at the top dose activity change, negative = growth inhibition, hits mostly inhibitors; also: potency is read from the fitted curve at half-maximal effect; % is scaled to controls: 0 for no effect and ±100 for the full control effect; nearly all actives have a fitted effect of over 55% in size
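DT40 Tdp1-/-;hTDP1 cells, no CPT (DMSO vehicle only), 400 cells/well; compounds pin-transferred; ≥48 hr, 37 °C; CellTiter-Glo 30 min RT dark, luminescence read.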
TDP1 cell CPT: growth inhibition of DT40 Tdp1-/-;hTDP1 cells with camptothecin (screen for TDP1 inhibitors); chicken DT40 Tdp1-/-;hTDP1 cells + 20 nM CPT, ATP luminescence, 48 h; Potency, µM (doses to about 46.2 µM), without a hit: top-dose activity change, negative = growth inhibition, hits mostly inhibitors; 12% of 420,000 active; AID 686979; also: potency is read from the fitted curve at half-maximal effect; % is scaled to controls: 0 for no effect and ±100 for the full control effect; nearly all actives have a fitted effect of over 55% in size
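Cell growth measured by CellTiter-Glo luminescence after a minimum 48 h, 37 C compound exposure with 20 nM CPT in Tdp1-knockout DT40 cells stably expressing hTDP1, seeded 400/well; qHTS titration format.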
TGFb SMAD3 inh: inhibitors of TGF-b signaling; HepG2 CAGA-GFP TGF-b/SMAD3 reporter, GFP fluorescence, 18 h; TGF-beta stimulated, 500 pg/mL final; 1.2% of 410,000 active; Potency, µM (top dose mostly 46.1 µM), for the others: top-dose activity, negative = inhibition, most hits filed as inhibitors; AID 588855; also: potency is read from the fitted curve at half-maximal effect; % is scaled to controls: 0 for no effect and ±100 for the full control effect; nearly all actives have a fitted effect of over 65% in size
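Smad-responsive CAGA-GFP expression was quantified in HEPG2 cells exposed to compounds and 500 pg/mL final TGF-beta for 18 h at 37 degrees C; unstimulated wells defined full inhibition.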
The depositor's hits bear a star; i = inactive; ? = inconclusive; nt = no result given; [ ] = dose if it differs, or a comment. Unless noted, calls follow the shape of the dose curve; as a rule, active = well fitted curve in the direction sought with a large enough effect; inconclusive = small, poorly fitted or top-dose-only effect, or another doubt; inactive = no such curve, though single readings can be large; an effect the other way counts as inactive or inconclusive.

SMILES | IL1B secr inh | S-ASM inh | HepG2 viability | TDP1 cell noCPT | TDP1 cell CPT | TGFb SMAD3 inh
NCCCCCNC(=O)/C=N\O | -18 | 4% | -8% | -21% | -21% | -4%
COc1ccc(Cl)c(-c2cc(C(=O)NCc3ccco3)[nH]n2)c1 | -30 | nt | 14% | -23% | -23% | 18%
CCCn1c(N)c(C(=O)CSc2n[nH]c(-c3ccccc3F)n2)c(=O)n(C)c1=O | 43 | -2% | -8% | 23µM* | 21µM* | -12%
Cc1ccccc1N1CCN(C2CCCN(C(=O)CCC(=O)N(C)C)C2)CC1 (stereo not given) | -2 | 3% | 6% | 6% | 3% | 6%
COCCn1ccc2c(OCC(=O)NCCc3ccccc3)cccc2c1=O | 11 | -2% | 5% | ? | -20% | 5%
CCOC(=O)C1=C(CN2CCN(c3ccc(Cl)cc3)CC2)NC(=O)NC1c1ccc(OC)cc1 (stereo not given) | nt | nt | -8% | 26µM* | 21µM* | -1%
Cc1nc(C(=O)N2CCCC(N3CCN(c4ccccc4C)CC3)C2)cs1 (stereo not given) | 4 | 1% | -2% | ? | 15µM* | 8%
CCCSc1nc2sc3c(c2c(=O)n1-c1ccccc1)CCC(C)C3 (stereo not given) | nt | nt | -1% | -15% | -11% | 3%
CCOc1cccc(CN2CCCC(C(=O)c3cc(Cl)ccc3OC)C2)c1O (stereo not given) | -55* | 2% | -34% | ? | ? | -8%
O=C(Nc1cccnc1)c1cc(-c2cccnc2)nc2ccc(Br)cc12 | 16 | -13% | 4% | ? | ? | 5%
CN(CC(=O)Nc1ccc(F)c(F)c1F)C(=O)c1ccc(-n2cncn2)cc1 | 31 | 5% | 3% | 14% | -7% | 10%
COC(=O)c1ccc(N2CCN(C)CC2)c(NC(=O)c2sc3ccccc3c2Cl)c1 | -14 | -2% | -9% | 16µM* | 23µM* | 10%
COc1cc(-c2cnc3c(NC=O)cc(-c4ccc(N5CCN(C)CC5)cc4)cn23)cc(OC)c1OC | 45 | nt | -63% | 3.7µM* | 3.3µM* | -25%
Cc1ccc(-c2nc(CN(C)Cc3cccc4cnccc34)c(C)o2)s1 | -11 | 0% | -34% | 21µM* | ? | ?
COc1cc(/C=C/c2cccc[n+]2C)ccc1OCC(=O)Nc1cccc(Cl)c1 | -71* | 5% | -10% | 18µM* | -18% | 31%
O=C(N/N=C/c1cccc2ccccc12)c1ccncc1 | -2 | -5% | 10% | -16% | 2% | 25%
O=C(NCC1CCCCC1)c1cc(-c2cc(F)ccc2OCC2CCCO2)n[nH]1 (stereo not given) | -56* | nt | -18% | ? | 18µM* | -3%
Cc1c(C(=O)OCC(=O)NC(=O)NC2CCCCC2)cccc1[N+](=O)[O-] | -67* | -10% | -11% | ? | ? | 1%
COc1ccc(NC(=O)CC2C(=O)N(c3ccccc3)C(=O)N2CCc2cccs2)cc1 (stereo not given) | -29 | 1% | -6% | 1% | -21% | -4%
Cc1cccc(CSc2cn(CC(=O)N3CCCC3)c3ccccc23)c1 | nt | nt | -44% | 16µM* | 26µM* | ?
OC(CNCc1ccc(Cl)cc1)(c1ccccc1)c1ccc(F)cc1 (stereo not given) | -67* | -2% | -40% | 23µM* | ? | ?
COC(C[C@@H]1O[C@@H]1[C@@H](O)[C@@H](C)OCc1ccccc1)OC | -7 | 3% | 3% | -12% | -5% | -10%
COc1cc(SC)ccc1C(=O)Nc1c(C)cccc1C | 21 | 1% | -2% | 13µM* | ? | 0%
CCC(=O)O/N=C(\N)c1ccc(Oc2cc(C)c(Cl)c(C)c2)c([N+](=O)[O-])c1 | -18 | -3% | 13% | ? | -13% | -20%
O=C(NCCCN1CCOCC1)c1ccc(Br)cc1 | 5 | -3% | -4% | 0% | -14% | -2%
SMILES | IL1B secr inh | S-ASM inh | HepG2 viability | TDP1 cell noCPT | TDP1 cell CPT | TGFb SMAD3 inh
Cn1c(SCC(=O)Nc2ccc(Cl)cn2)nnc1C1CC1 | -78* | -2% | 5% | 24% | -1% | 0%
O=C(Nc1cccc(Cl)c1N1CCOCC1)c1ccco1 | ? | -3% | 9% | ? | ? | -1%
COc1ccc(-n2nnnc2C2CCN(S(=O)(=O)c3ccc(F)cc3Cl)CC2)cc1 | nt | nt | -19% | 16µM* | ? | -8%
CCOC(=O)c1c(NC(=O)COc2ccc(OC)cc2)sc(C(=O)N(CC)CC)c1C | nt | nt | -32% | 7.3µM* | ? | nt
COc1cccc(-c2csc(-c3c(N)c(C(=O)c4ccccc4)n4ccccc34)n2)c1 | nt | nt | 1% | 16µM* | ? | 0%
COc1ccc2[nH]cc(CCNc3ncncc3-c3ccc4c(c3)OCO4)c2c1 | nt | nt | nt | 18µM* | 6.5µM* | nt
Cc1sc2nc(SCCN(C)C)n(-c3ccccc3)c(=O)c2c1-c1ccc(F)cc1 | -17 | -5% | -31% | 26µM* | 18µM* | 3%
Cc1cc(/C=C(\C#N)C(=O)Nc2ccccc2)c(C)n1-c1ccc2c(c1)OCO2 | ? | 28% | 0% | 16µM* | ? | -1%
C/C=C/c1ccc2c(c1)O[C@@H](CN(C)C(=O)c1ccc(F)cc1)[C@@H](C)CN([C@H](C)CO)S2(=O)=O | -3 | nt | -32% | ? | ? | -28%
O=C(O)CSCC(=O)NC1CCSC1=O (stereo not given) | nt | nt | nt | -5% | -11% | nt
COc1cccc(-c2cncnc2NCCc2c[nH]c3ccc(OC)cc23)c1 | nt | nt | nt | 21µM* | 23µM* | nt
COc1ccc(-c2nc3ccc(NC(C)=O)cc3c(=O)n2Cc2ccccc2)cc1COc1ccc(NC(C)=O)cc1 | nt | nt | nt | 11µM* | ? | nt
O=C(C[C@H]1C(=O)N(CCc2ccccc2)C[C@@H]1Cc1ccccc1)Nc1ccccc1 | -24 | -13% | -25% | 16µM* | 16µM* | 11µM*
COc1cc2[nH]c(C(=O)NCc3ccccc3)cc2c(OC)c1OC | -65* | -2% | -43% | ? | -3% | 20%
COc1ccc(N=Nc2cc(-c3ccccc3)ccc2O)cc1 | -21 | ? | -19% | -15% | -2% | -17%
O=C(c1ccccc1)c1ccc2nc(N3CCN(c4ccccc4)CC3)c3nncn3c2c1 | nt | nt | -1% | 6.5µM* | 4.6µM* | -7%
